Measured values: PubChem BioAssay AID1259399 (Fisher Drug Discovery Resource Center, 2018)
Out of some 160,000 compounds screened, about 240 (0.15%) were called active. This is one part of a sample in which actives are shown more often than they occur. Values without a mark were called inactive. Cut-off read from the data, not from the text of the source: active = inhibition above about 40%; inactive = the rest.

Biological target: Cyclic GMP-AMP synthase (Mus musculus) (UniProt Q8C6L5)
Assay: cyclic GMP-AMP synthase inhibitors, mouse, primary biochemical chemiluminescence (AID 1259399);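 note: 0% = negative control wells and 100% = reference inhibitor with no enzyme activity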
Conditions: recombinant cGAS, Kinase-Glo ATP depletion luminescence; at 12.5 µM; hits give high values

Cyclic GMP-AMP synthase (Mus musculus), sequence (Q8C6L5 whole entry, looked up): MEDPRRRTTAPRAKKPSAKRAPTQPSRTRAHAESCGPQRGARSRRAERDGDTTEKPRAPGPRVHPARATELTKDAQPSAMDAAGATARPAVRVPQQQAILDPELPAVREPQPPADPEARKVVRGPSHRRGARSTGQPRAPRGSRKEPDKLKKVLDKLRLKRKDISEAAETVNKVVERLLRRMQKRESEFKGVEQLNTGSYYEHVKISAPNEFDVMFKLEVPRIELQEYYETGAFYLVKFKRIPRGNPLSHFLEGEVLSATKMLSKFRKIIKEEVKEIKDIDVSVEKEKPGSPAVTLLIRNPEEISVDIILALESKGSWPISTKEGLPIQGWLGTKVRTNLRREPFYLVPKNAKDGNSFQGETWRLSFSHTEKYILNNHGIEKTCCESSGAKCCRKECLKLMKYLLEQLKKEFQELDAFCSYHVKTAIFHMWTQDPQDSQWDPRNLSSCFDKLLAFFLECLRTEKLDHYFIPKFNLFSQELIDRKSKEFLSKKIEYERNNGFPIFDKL

| Structure (SMILES) | inhibition |
| --- | --- |
| CCOC(=O)c1ccccc1NC(=O)CSc1nnc(C)c2cnn(-c3ccccc3OC)c12 | -1.28% |
| COc1cc(C=C2N=C(C(C)(C)C)OC2=O)ccc1OC(F)F | 1.97% |
| O=C(NC1CCN(c2ccccc2C(=O)NCc2ccc3c(c2)OCO3)CC1)c1ccccc1Cl | -4.1% |
| CCOc1c(Br)cc(Br)cc1CNCC(=O)N1CCCC1 | -7% |
| Cc1ccc(C)c(N2CCN(C(=O)c3cccc(F)c3)C(C)C2=O)c1 (centres undefined) | -1.42% |
| CC(C)(C)c1cc(=O)n2[nH]cc(-c3ccccc3Cl)c2n1 | -1.72% |
| COCCCN(CC(=O)N1CCc2sccc2C1COc1ccc(Cl)c(C)c1)C(=O)c1cccc(OC)c1 (centres undefined) | -4.66% |
| Fc1ccc(CN2CCCn3cccc3C2c2ccoc2)cc1Cl (centres undefined) | 0.16% |
| CCOC(=O)CN(C(=O)c1cc(C)oc1C)[C@H]1[C@H](OC)[C@@H]2O[C@H]1c1ccccc12 | -0.832% |
| C=CCN(C(=O)CCl)c1nc(-c2ccc(Cl)c(Cl)c2)cs1 | 72.2% (active) |
| Cc1[nH]c2c(c1C(=O)NCCOc1ccccc1F)C(=O)CCC2 | -9.39% |
| CC[N+](C)(CC)CCC[n+]1c(-c2ccccc2)c2cc(N)ccc2c2ccc(N)cc21 | 78.9% (active) |
| CCOc1ccc(/C=C2/SC(=S)N(CC(=O)O)C2=O)cc1 | -7.17% |
| COCC(=O)Nc1cccc(-n2nc(OCCc3ccc(OC)cc3)nc2-c2ccc(C(F)(F)F)cc2)c1 | -3.56% |
| O=C(NNc1nc2c(Cl)cccc2s1)c1cc(=O)c2ccccc2o1 | 4.02% |
| Cc1ccc2nc(-c3ccc([N+](=O)[O-])cc3)nc(-c3ccccc3)c2c1 | -7.39% |
| CC1C(=O)N(c2ccc3c(c2)OCO3)CCN1C(=O)c1ccccc1Cl (centres undefined) | 0.748% |
| O=C(CCC1CCN(C23CC4CC(CC(C4)C2)C3)CC1)Nc1ccccc1Cl | -11% |
| CCCCn1c(SCc2nnc(C)o2)nc2sc(C)c(C)c2c1=O | -8.28% |
| O=C(COc1ccc(Cl)cc1)Nc1c(-c2cccc(F)c2)nc2ccccn12 | -8.5% |
| Cc1oc(-c2ccc(C(F)(F)F)cc2)nc1CN(C)CC1COc2ccccc2O1 (centres undefined) | -4.73% |
| CCn1c(SCc2ccccc2OC(F)F)nnc1-c1c2c(nc3ccccc13)CCC2 | -4.53% |
| c1ccc(Oc2cccc(-c3ccc4nnc(-c5ccc6nccnc6c5)n4c3)c2)cc1 | -8.11% |
| CC(C)(C)S(=O)(=O)c1ccc2nn(CC(=O)Nc3ccc(Cl)cc3)c(=O)n2n1 | -9.01% |
